From PubChem
KCNQ2 inh – rat KCNQ2 potassium channel inhibitors, primary screen, cell-based, CHO-K1, FluxOR thallium flux, B-score; 1.1% of 310,000 active; Potassium voltage-gated channel subfamily KQT member 2 (Rattus norvegicus), O88943; B-score at 10 µM; 20 min; stronger effect = lower value; AID 2156, 2009;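 active means fluorescence ratio B-score at most minus 3 library SDs, with starting brightness B-score within 2 library SDs, cut at about -5.5 in these data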
KCNQ2 pot – potentiators of rat KCNQ2 potassium channel | Potassium voltage-gated channel subfamily KQT member 2 (Rattus norvegicus), O88943 | CHO-K1 KCNQ2, FluxOR thallium flux fluorescence; stronger effect = higher value | B-score at 10 µM | 0.54% of 310,000 active | AID 2239, 2010;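 active means fluorescence ratio B-score at least 3 SD of library B-scores, with initial fluorescence B-score within 3 of them, cut at about 5.3 in these data; same plate scores as AID 2156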;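 further: B-score of peak minus minimum over baseline fluorescence ratio after K+ and Tl+ stimulus; positive B-score means potentiation of KCNQ2 with more thallium influx and brighter signal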
Kir21 confirm – mouse Kir2.1 channel blockers, retest, confirmation, cell-based, FluxOR thallium flux, duplicate. shares compounds with KCNQ2 pot. Tl flux remaining, % of negative control (stronger effect = lower value), % at 10 µM. 41% of 2,300 active. Kir2.1-expressing cells, FluxOR thallium flux fluorescence; stronger effect = lower value;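 active means Primary-screen hit whose thallium flux fell at least 3 control SD below untreated wells in both duplicates, with normal baseline fluorescence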;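 further: 0% = blank wells without stimulus and 100% = stimulated no-compound controls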
HEK293 Tl flux – counter-screen for Kir2.1 inhibitors: effect in parental HEK293 cells; 19% of 2,300 active; FluxOR thallium flux fluorescence; 0% = unstimulated blank wells; FluxOR signal as % of negative control (100 = no effect), % at 10 µM; shares compounds with KCNQ2 pot;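 active means dye signal at least 3 control SD above or below untreated wells in both duplicates, raw fluorescence within 3, either direction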;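 further: percent is based on the flux ratio of peak minus minimum fluorescence over baseline F0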
CHO-K1 Tl ctr – nonspecific thallium flux increase in parental CHO-K1, confirmation, counter-screen for KCNQ2 potentiator project, cell-based, FluxOR thallium flux, duplicate; shares compounds with KCNQ2 pot; parental CHO-K1 cells, FluxOR thallium flux fluorescence; zero = vehicle mean+3SD, 100% = vehicle-minus-blank window; activity increase over 3SD of controls, % at 10 µM; 43% of 1,200 active; AID 2282, 2010;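 active means signal rise of at least 3 SD above the untreated control mean, in both duplicate wells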;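 further: counter screen of KCNQ2 potentiator hits so any rise reflects channel-independent effects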
KCNQ1 sel pot – human KCNQ1 channel potentiation off-target, confirmation, selectivity assay for KCNQ2 potentiator project, cell-based, CHO, FluxOR thallium flux; 28% of 1,200 active; shares compounds with KCNQ2 pot; AID 2283, 2010; CHO KCNQ1 stable, FluxOR thallium flux fluorescence; beyond 3SD, as % of vehicle-control signal; activation over 3SD threshold, % at 10 µM;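 active means fluorescence ratio rise of at least 3 SD of vehicle wells above their mean, in both replicate wells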;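 further: 0% = vehicle mean plus 3 SD and 100% = vehicle minus unstimulated blank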
Target sequence (P51787 whole entry, looked up): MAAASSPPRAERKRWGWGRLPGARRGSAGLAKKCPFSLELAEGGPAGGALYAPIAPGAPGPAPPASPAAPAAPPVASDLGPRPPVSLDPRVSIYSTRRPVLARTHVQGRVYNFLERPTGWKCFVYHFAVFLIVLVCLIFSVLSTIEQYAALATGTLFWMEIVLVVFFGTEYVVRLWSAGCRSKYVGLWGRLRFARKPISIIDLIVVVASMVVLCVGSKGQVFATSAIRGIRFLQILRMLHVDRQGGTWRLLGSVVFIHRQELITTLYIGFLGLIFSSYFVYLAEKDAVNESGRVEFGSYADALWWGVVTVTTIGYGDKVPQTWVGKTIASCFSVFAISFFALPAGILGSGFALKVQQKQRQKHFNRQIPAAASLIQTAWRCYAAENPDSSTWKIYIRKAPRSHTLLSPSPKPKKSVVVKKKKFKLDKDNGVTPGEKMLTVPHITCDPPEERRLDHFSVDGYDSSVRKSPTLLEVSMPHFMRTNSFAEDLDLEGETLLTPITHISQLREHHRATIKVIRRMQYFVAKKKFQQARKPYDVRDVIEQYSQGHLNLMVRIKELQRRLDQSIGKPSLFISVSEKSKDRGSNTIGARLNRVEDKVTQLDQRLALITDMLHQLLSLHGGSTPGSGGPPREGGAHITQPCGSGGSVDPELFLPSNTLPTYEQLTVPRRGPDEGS
KCNQ2 pot conf – rat KCNQ2 channel potentiators, confirmation, cell-based, CHO, FluxOR thallium flux, duplicate; 68% of 1,200 active; CHO-KCNQ2 cells, FluxOR thallium flux fluorescence; potentiation, less the hit threshold, % at 10 µM; shares compounds with KCNQ2 pot;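 active means fluorescence ratio rising 3 SD or more over the vehicle control mean in both replicates, plus primary screen hit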;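 further: peak minus minimum thallium fluorescence divided by baseline after K/Tl stimulus; 0% = vehicle mean plus 3 SD and 100% = vehicle minus unstimulated blank difference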
Kir21 spec – mouse Kir2.1 channel activation off-target, confirmation, selectivity assay for KCNQ2 potentiator project, cell-based, HEK293, FluxOR thallium flux | activity over 3SD threshold, % at 10 µM | 2% of 1,200 active | AID 2345, 2010 | HEK293 Kir2.1, FluxOR thallium flux fluorescence | shares compounds with KCNQ2 pot;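 active means fluorescence ratio rise of at least 3 SD above the vehicle-control mean, seen in both replicates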;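 further: 0% = vehicle mean plus 3 SD and 100% = vehicle minus no-stimulus blank window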
* hit, by the source's call. An excerpt weighted towards active compounds, which were near 1.6% of everything screened.

Screening CN(C(=O)c1ccccc1F)C(c1ccccc1)c1ccccc1 returned KCNQ2 inh inactive, Kir21 confirm 66.0%* and HEK293 Tl flux inactive.
For COc1ccc(C(C)NCCC(c2ccc(OC(C)C)cc2)c2ccccc2OC)cc1 (stereo not given) the results were KCNQ2 inh -6.6*, KCNQ2 pot -6.6, Kir21 confirm 56.5%* and HEK293 Tl flux inactive.
Screening COCCn1c(SCC(=O)c2ccc(F)cc2)nnc1C(C)C returned KCNQ2 inh inactive.
CCN(CC)CCCN(C(=O)c1ccccc1C)c1nc(-c2ccc(OC)cc2)cs1 was read as KCNQ2 inh inactive and KCNQ2 pot 0.81.
Cc1occc1C(=O)Nc1ccccc1NC(=O)c1ccoc1C was read as KCNQ2 inh inactive and KCNQ2 pot 0.04.
`CC(=O)Nc1ccccc1OCC(=O)N(Cc1ccccc1)C(C)C` gave KCNQ2 inh inactive and KCNQ2 pot 0.35.
For O=C(CSc1ccccc1)Nc1ccccc1N1CCOCC1 the results were KCNQ2 inh inactive, Kir21 confirm inactive and HEK293 Tl flux inactive.
O=C(CCCOc1ccc(Cl)cc1Cl)Nc1ccc(O)cc1C(=O)O was read as KCNQ2 inh inactive.
For O=C(Nc1ncc2c(n1)-c1ccccc1CC2)c1ccc(F)cc1 the results were KCNQ2 inh inactive and KCNQ2 pot 4.45.
For O=C(NCc1ccc(Cl)cc1Cl)C1CCN(S(=O)(=O)c2ccc3c(c2)OCCCO3)CC1 the results were KCNQ2 inh inactive and KCNQ2 pot 0.39.
`O=C(Cn1c(=O)n(Cc2ccco2)c(=O)c2c3c(sc21)CCCCC3)Nc1ccccc1` gave KCNQ2 inh inactive.
For CCn1c(CC(=O)Nc2ccccc2)nnc1SCC(=O)Nc1ccccc1C(=O)OC the results were KCNQ2 inh inactive and KCNQ2 pot 0.48.
Screening O=C1c2ccc3c4c(ccc(c24)C(=O)N1c1ccc(O)cc1)C(=O)N(c1ccc(O)cc1)C3=O returned KCNQ2 inh inactive, KCNQ2 pot 11.4*, Kir21 confirm inactive, HEK293 Tl flux inactive, CHO-K1 Tl ctr 2.5*, KCNQ1 sel pot 44.6*, KCNQ2 pot conf -11.5 and Kir21 spec -29.8.
Screening COc1ccc(C)cc1Nc1n[n+](-c2ccccc2)c(-c2ccc(C(=O)O)cc2)s1 returned KCNQ2 inh inactive and KCNQ2 pot 0.64.
For C[C@H](NC(=O)c1ccccc1Cl)C(=O)OCc1cn2cc(Cl)ccc2n1 the results were KCNQ2 inh inactive.
Cc1cc(Br)ccc1OCCNCc1ccccc1 was read as KCNQ2 inh inactive, Kir21 confirm 25.0%* and HEK293 Tl flux inactive.
CCN(CC(=O)Nc1ccc(S(=O)(=O)N2CCCCC2)cc1)Cc1ccccc1 was read as KCNQ2 inh inactive.
Screening C=CCn1c(SCc2ccc(C#N)cc2)nnc1-c1cccc(Cl)c1 returned KCNQ2 inh inactive, Kir21 confirm 52.5%* and HEK293 Tl flux 71.5%*.
Screening COc1cc(-c2cc(-c3ccc(F)cc3)nc(N)c2C#N)ccc1O returned KCNQ2 inh inactive.
Screening FC(F)(F)c1ccc(C2[C@H]3CN(Cc4ccc(-c5ccccc5)cc4)[C@H](c4ccccc4)C34CC2(c2cccnc2)C4)cc1 (stereo not given in full) returned KCNQ2 inh inactive and KCNQ2 pot 1.03.
For Cc1cccc(S(=O)(=O)N2CCCc3ccccc32)c1 the results were KCNQ2 inh inactive, Kir21 confirm inactive and HEK293 Tl flux inactive.
Screening O=C(Nc1ccc(C(F)(F)F)cc1)C1CCN(c2cnccn2)CC1 returned KCNQ2 inh inactive.
Cc1ccc(NC(=O)C(C)OC(=O)Cc2c[nH]c3ccccc23)cc1 (stereo not given) was read as KCNQ2 inh inactive, KCNQ2 pot 0.34, Kir21 confirm 52.5%* and HEK293 Tl flux inactive.
For COc1ccc(CNCCC(c2ccc(OC)cc2)c2ccccc2OC)cc1 (stereo not given) the results were KCNQ2 inh inactive, Kir21 confirm 38.5%* and HEK293 Tl flux inactive.
Cc1cc(=O)n2[nH]c(C)c(-c3ccccc3)c2n1 was read as KCNQ2 inh inactive.
S=C1NC2=C(CCC/C2=C\c2ccccc2)C(c2ccccc2)N1 (stereo not given) was read as KCNQ2 inh inactive and KCNQ2 pot 0.15.
Screening Cc1cccc(OCC(=O)NCC(=O)N/N=C/c2cc(Br)cc(Br)c2O)c1 returned KCNQ2 inh inactive, KCNQ2 pot 10.4*, Kir21 confirm inactive, HEK293 Tl flux inactive, CHO-K1 Tl ctr 6.9*, KCNQ1 sel pot 0.7*, KCNQ2 pot conf -12.4 and Kir21 spec -27.4.
O=C(Cn1ncc2c(=O)oc3ccccc3c21)N1CCc2ccccc2C1 was read as KCNQ2 inh inactive and KCNQ2 pot 1.51.
For COc1cccc(C(=O)NN=C2CCCC2)c1 the results were KCNQ2 inh inactive.
`CCOC(=O)c1c(CSc2ccccc2)oc2cc(Br)c(O)c(CN(C)C)c12` gave KCNQ2 inh inactive and KCNQ2 pot 0.71.
Screening CCNCCC(CCC(C)C)c1ccc2c(c1)OCO2 (stereo not given) returned KCNQ2 inh inactive and KCNQ2 pot 0.75.
For Cc1c(Cl)cccc1Nc1nc(NCCO)c2ccccc2n1 the results were KCNQ2 inh inactive, Kir21 confirm 35.0%* and HEK293 Tl flux inactive.
